Screens from PubChem.
This is a sample that favours compounds with a hit; in the whole collection about 4.5% have one here.
dFosB activator – enhances mouse delta FosB homodimer DNA binding; 340,000 tested, 0.99% active; P13346; activation, % at 25 µM; purified delta FosB, TAMRA-CDK5 oligo fluorescence polarization; percent of positive-control signal above neutral wells;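 active = mean activation above about 17%, with every replicate also reaching it, limit read from the data, passing the limit was not always enough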
Rpn11 inh – blocks the human proteasome subunit Rpn11 | O00487 | human 26S proteasome, Ub4-pepOG fluorescence polarization; 20S core pre-blocked with epoxomicin | inhibition, % at 20 µM | 360,000 tested, 0.59% active | AID 588493;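 active = inhibition at 20 µM, scaled to each plate's controls, above about 33%, limit read from the data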
Target sequence (O00487 whole entry, looked up): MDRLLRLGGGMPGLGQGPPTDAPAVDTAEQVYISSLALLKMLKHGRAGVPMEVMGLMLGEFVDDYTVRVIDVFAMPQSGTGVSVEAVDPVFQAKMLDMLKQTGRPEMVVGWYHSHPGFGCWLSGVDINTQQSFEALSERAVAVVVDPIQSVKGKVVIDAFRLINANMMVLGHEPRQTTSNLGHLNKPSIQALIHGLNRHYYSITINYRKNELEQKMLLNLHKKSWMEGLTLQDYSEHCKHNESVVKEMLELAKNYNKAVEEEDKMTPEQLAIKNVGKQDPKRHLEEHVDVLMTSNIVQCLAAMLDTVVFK
GRIN3A LBD mod – modulates the human NR3A ligand-binding domain; AID 1259313; 340,000 tested, 2.5% active; Tm shift relative to glycine control, % at 25 µM; NR3A LBD differential scanning fluorimetry, Tm shift; 0% = protein alone, 100% = glycine-bound protein;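 active = melting temperature shift of at least 10% of the positive control shift, at one fixed dose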
ZTA counter – counter-screen for EBNA-1 inhibitors: inhibitors of Epstein-Barr virus ZTA; inhibition, % at 11 µM; ZTA-DNA binding, fluorescence polarization; P03206; 320,000 tested, 0.15% active; in the data active = inhibition above about 33%
Target sequence (P03206 whole entry, looked up): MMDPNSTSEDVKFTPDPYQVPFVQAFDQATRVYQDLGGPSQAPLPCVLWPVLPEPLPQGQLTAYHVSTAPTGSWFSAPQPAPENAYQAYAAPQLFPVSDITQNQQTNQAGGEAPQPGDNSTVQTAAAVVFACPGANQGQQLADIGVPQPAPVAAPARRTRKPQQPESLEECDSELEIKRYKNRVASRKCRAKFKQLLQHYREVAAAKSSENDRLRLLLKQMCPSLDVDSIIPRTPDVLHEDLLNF
EBNA-1 inhibitor – blocks EBNA-1 binding to DNA; EBNA-1 DNA binding, fluorescence polarization; AID 1950; 300,000 tested, 0.34% active; inhibition, % at 14.8 µM; in the data active = inhibition above about 28%
TPT1 inh – inhibitors of Candida albicans tRNA 2'-phosphotransferase TPT1 | recombinant caTPT1, FP RNA substrate dephosphorylation | inhibition, % at 5 µM | 300,000 tested, 0.81% active;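 active = inhibition above the mean of all tested compounds plus 3 SD, set per screening campaign, cut at about 24% in these data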;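 note: plate controls were DMSO alone for no effect and ferristatin control at 100 nM for full effect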
An asterisk follows results filed as active; · = no result given.

SMILES	dFosB activator	Rpn11 inh	GRIN3A LBD mod	ZTA counter	EBNA-1 inhibitor	TPT1 inh
Clc1ccc(-c2nc(C3CCCCC3)no2)cc1	3	-1	4	-4	-10	-3
Cc1ccc(NC(=O)Nc2cnc3ccccc3c2)cc1	0	1	27*	19	1	1
O=C(NCC1CCCO1)c1ccc2c(=O)n(Cc3ccc(Cl)cc3)c(=S)[nH]c2c1 (stereo not given)	-11	-2	22*	6	9	4
CCOCC(=O)Nc1ccc(S(=O)(=O)NCCc2ccccc2)cc1	-5	-3	11*	-9	4	-5
CC(=O)Nc1cccc(NC(=O)CSc2nccn2Cc2ccco2)c1	-2	0	14*	-12	-1	-3
CCC(=O)NC(c1cccs1)c1cc(Cl)c2ccccc2c1O (stereo not given)	-1	-10	-10	1	·	·
COc1ccccc1OCC(=O)NNC(=O)C(=O)N1CCCC1	-10	-3	-1	7	8	0
CCOc1ccc2[nH]c(C(=O)N/N=C/c3ccc(OC)cc3)cc2c1	3	7	·	·	·	·
O=c1c2ccc(Cl)cc2nc2n1CC/C2=C\c1cccc(O)c1	-6	-9	23*	-19	-4	3
CCCOc1ccc(N2C(=O)CC(N(Cc3ccc(OC)cc3)C(=S)Nc3ccccc3)C2=O)cc1 (stereo not given)	-6	8	24*	3	1	0
C[C@@H]1ON(C)[C@H]2C[C@H]3c4[nH]c5ccccc5c4CCN3C(=O)[C@@H]12	·	4	·	·	·	·
C[C@@H]1CN([C@H](C)CO)C(=O)CCCn2cc(nn2)CO[C@H]1CN(C)C(=O)c1ccncc1	·	3	·	·	·	·
O=C(Nc1ccc(S(=O)(=O)N2CCOCC2)cc1)c1ccc(Cl)c([N+](=O)[O-])c1	-15	-3	35*	·	·	·
CC(=O)Nc1ccc(S(=O)(=O)Nc2cccc(C(=O)NC(C)(C)C)c2)cc1	-1	-4	13*	11	3	-1
COc1ccc(/C=N/NC(=O)c2ccc(CN3c4cccc5cccc(c45)S3(=O)=O)cc2)cc1	4	3	22*	6	8	-5
CCC(C)NC(=O)c1cc(-c2cccs2)nc2ccccc12 (stereo not given)	0	4	2	-15	-13	2
COc1cc2c(cc1OC)C(c1ccc(-c3cc(Cl)ccc3Cl)o1)=NCC2	2	-42	-11	-1	5	22
[O-][n+]1c2ccccc2cc2ccccc21	0	-10	46*	-12	-6	-4
COC(=O)c1cc(S(=O)(=O)N2CCN(c3ccc([N+](=O)[O-])cc3)CC2)c[nH]1	-6	-4	207*	3	-2	1
COc1ccccc1N1CCN(C(=O)c2cc3c(=O)n4cccc(C)c4nc3s2)CC1	-4	3	4	7	-10	2
CC(=O)N1c2ccc(S(=O)(=O)N3CCC(C(=O)Nc4cccc(Cl)c4)CC3)cc2CC1C (stereo not given)	-10	-4	-8	-5	-11	-1
CC(C)(CC(=O)O)CC(=O)N1CCCN(c2nccc(C(F)(F)F)n2)CC1	0	-3	1	-3	0	1
COc1ccc(NS(=O)(=O)c2cccc(NC(=O)c3ccc(Cl)nc3)c2)cc1	-11	-3	1	10	-2	0
O=C(NNC(=O)c1ccc(Br)s1)c1csc(N2CCOCC2)n1	61*	4	0	-2	·	·
CCn1c(SCC(=O)Nc2nncs2)nnc1-c1ccco1	-5	-4	-1	-15	-11	-1
SMILES	dFosB activator	Rpn11 inh	GRIN3A LBD mod	ZTA counter	EBNA-1 inhibitor	TPT1 inh
CCO/C=N/Nc1nc(C(F)(F)F)nc2c1cnn2Cc1ccccc1	-7	7	13*	-1	-13	-1
O=C(Cn1cc(/C=N/NC(=O)c2ccccc2Br)c2ccccc21)Nc1ccc(F)cc1	-1	6	10*	7	5	0
Cc1[nH]c2ccccc2c1N=Nc1ccccc1F	-3	4	13*	8	4	1
COc1ccc(C(c2c(C)[nH]n(C(N)=S)c2=O)C(C#N)C#N)cc1 (stereo not given)	-2	5	-1	-1	-4	5
N#CCn1cc(/C=N/NC(=O)c2cc3c(ccc4ccccc43)o2)c2ccccc21	11	18	25*	0	-3	9
CC(C)CCN1CC(=O)N2[C@@H](Cc3c([nH]c4ccccc34)C2(C)C)C1=O	-8	-1	0	·	·	·
COc1ccc(C(=O)O/N=C(\N)c2ccc(Br)cc2)cc1	-1	-4	20*	-9	-19	1
CCN(c1ccccc1)S(=O)(=O)c1cc(C(=O)Nc2cccc(Cl)c2)ccc1F	-4	0	15*	-4	-1	0
CC(Nc1nc2ncn(Cc3ccccc3)c2c(=O)[nH]1)C(=O)O (stereo not given)	1	2	15*	7	-1	-3
Cc1cc(C)c2nc(Cl)c(CN(Cc3ccco3)C(=O)Nc3ccccc3C)cc2c1	-13	3	0	3	-8	5
O=C1CC(N(Cc2ccc3c(c2)OCO3)C(=O)Nc2ccc(F)cc2)C(=O)N1c1ccccc1 (stereo not given)	-13	-2	27*	2	5	-1
COc1ccc(Cl)cc1N1C(=O)/C(=C/c2sccc2C)N=C1SCC(=O)NC1CC1	·	19	-1	·	·	·
CCc1ccc2c(c1)C(=O)c1ccccc1C2=O	-2	-5	18*	-9	3	1
C=CC(=O)Nc1cccc(N(C)c2ccnc(Nc3ccc(N4CCN(C)CC4)cc3)n2)c1	46*	37	4	·	·	·
O=C(NC(Cc1c[nH]c2ccccc12)C(=O)N/N=C/c1cccc2ccccc12)c1cccs1 (stereo not given)	2	2	19*	3	9	-4
C=CCN(CC=C)Cc1cc(=O)oc2cc(C)cc(C)c12	·	9	·	·	·	·
COc1ccccc1NS(=O)(=O)c1cccc(C(=O)NNC(=O)c2ccc(O)c(Cl)c2)c1	-6	6	-4	10	5	3
O=C(NNC(=O)c1cc2cc(Br)ccc2oc1=O)c1ccc(O)cc1O	13	0	17*	-13	-9	0
Cc1cccc2cc(C#N)c(SCC(=O)N3CC(=O)Nc4ccccc43)nc12	-2	25	-3	10	1	12
